What all share (assay type): functional
Assay [1] has as its system Plasmodium falciparum. Briefly: GSK_TCMDC: Inhibition of Plasmodium falciparum 3D7 in whole red blood cells, using parasite LDH activity as an index of growth. Test compounds present at 2uM.
The subject of assay [2] is Plasmodium falciparum. Briefly: GSK_TCMDC: Inhibition of Plasmodium falciparum Dd2 in whole red blood cells, using parasite LDH activity as an index of growth. Test compounds present at 2uM.
Assay [3] concerns HepG2. Briefly: GSK_TCMDC: Percent inhibition of human HepG2 cell line. Test compounds present at 10uM.

Regarding `Cc1cc(N[C@@H](Cc2ccccc2)C(=O)NCc2cccc(F)c2)nc(NCc2ccccc2C)n1.O=C(O)C(F)(F)F`, the Inhibition in assay [1] turned out to be 100%; in assay [2], 75%; in assay [3], 6%.
Turning to `Cl.Nc1c2c(nc3ccc(NC(=O)CCCCCc4ccccc4)cc13)CCCC2`, the results for the Inhibition in assay [1], in assay [2] and in assay [3] were 100%, 36% and 32%, respectively.
As for `Cc1cc(N2CCNCC2)c2cc(NC(=O)Nc3ccc(Cl)c(Cl)c3)ccc2n1.Cl`, the figures for the Inhibition in assay [1], in assay [2] and in assay [3] were 100%, 86% and 23%, respectively.
For `O=C(Nc1cccc(-c2csc(-c3nc4ccccc4[nH]3)c2)c1)c1ccoc1` the same measures were 96%, 67% and 36%.
Taken in the same sequence, the figures for `Br.CC1(C)NC(N)=NC(=N)N1OCCc1cccc2ccccc12` were 95%, 97% and 57%.
Taken in the same sequence, the figures for `O=C(N[C@@H](Cc1ccccc1)C(=O)NCc1cccc(C(F)(F)F)c1)c1ccc(O)c(-c2ccc(Cl)c(Cl)c2)c1` were 96%, 97% and 0%.
As for `Cc1cc(F)ccc1-c1nc(NCC(O)CNCCc2ccccc2)nc2c1ccc(=O)n2-c1c(F)cccc1F.O=C(O)C(F)(F)F` (configuration not stated), the Inhibition in assay [1] amounted to 100%; in assay [2], 100%; in assay [3] it was 25%.
As for `O=C1CC(C(=O)Nc2cccc(-c3cccc(-c4nc5ccccc5[nH]4)c3)c2)c2ccccc2N1` (configuration not stated), the Inhibition in assay [1] is reported as 84%; in assay [2], 32%; in assay [3], 0%.
As to `COc1ccc2nccc([C@@H](O)CN3CCC(NC(=O)/C=C/c4c[nH]c5c(C)cccc45)CC3)c2c1`, the Inhibition is given as 100% in assay [1], 88% in assay [2] and 23% in assay [3].
For `Cn1nc(-c2ccc(CN[C@@H]3CCc4ccc(O)cc43)cc2)c2cnc(NC3CCCC3)nc21`, the Inhibition is listed as 97% in assay [1], 8% in assay [2] and 12% in assay [3].
For the compound `O=C(NOCCCCOc1ccc(Cl)c(Cl)c1)c1ccccc1`, the figures for the Inhibition in assay [1], in assay [2] and in assay [3] were 98%, 1% and 2%, respectively.
For the compound `O=C(/C=C/c1ccc(-c2nc3ccc(Cl)cc3[nH]2)cc1)NC1CCN(Cc2ccccc2)CC1`, the Inhibition in assay [1] is 100%; in assay [2] it was 92%; in assay [3] it was 3%.
Taken in the same sequence, the figures for `O=C(O)C(F)(F)F.c1cc(OCCN2CCCC2)ccc1CNC1CCN(CC2CCCCC2)CC1` were 100%, 54% and 15%.
In the case of `CC(C)(C)c1cc(NC(=O)c2ccc(Cl)c([N+](=O)[O-])c2)cc(C(C)(C)C)c1`, the results for the Inhibition in assay [1], in assay [2] and in assay [3] were 93%, 7% and 0%, respectively.
On to `O=C(O)C(F)(F)F.OCC1CCN(Cc2ccc(-c3ccc(-c4nc5cc(C(F)(F)F)ccc5[nH]4)cc3)cc2)CC1`, for which the Inhibition in assay [1] amounted to 100%; in assay [2] it was 91%; in assay [3] it was 17%.
For `N#Cc1ccc(C(=O)Nc2ccc(-c3cccc(CN4CCCC4)c3)cc2)cc1.O=C(O)C(F)(F)F` the same measures were 89%, 1% and 17%.
For `CC1(C(=O)Nc2ccc([N+](=O)[O-])cc2O)CC2c3ccccc3C1c1ccccc12` (configuration not stated) the same measures were 98%, 16% and 37%.
Regarding `COc1ccc(CNCc2ccccc2)cc1-c1ccc(S(=O)(=O)NCCN2CCCC2)c(F)c1.O=C(O)C(F)(F)F`, the figures for the Inhibition in assay [1], in assay [2] and in assay [3] were 87%, 42% and 29%, respectively.
For `CC(C)NCc1ccc(-c2ccc(CN3CCCC(c4ccccc4)C3)cc2)c(C(=O)NCC2CCCCC2)c1.O=C(O)C(F)(F)F` (configuration not stated) the same measures were 97%, 53% and 79%.
`O=C(O)/C=C\C(=O)O.c1cc(CN2CCCCC2)cc(OCCCNc2ccnc3ccccc23)c1`: the Inhibition in assay [1] worked out at 100%; in assay [2], 99%; in assay [3] it was 48%.
As for `COCCNC(=O)c1ccc(OC2CCN(Cc3ccc(F)c(F)c3)CC2)c(Cl)c1`, the Inhibition in assay [1] amounted to 88%; in assay [2] it was 73%; in assay [3] it was 8%.
Take `Cc1nnsc1C(=O)Nc1ccc(-c2ccc(-c3nc4cccc(C)c4[nH]3)s2)cc1`: the Inhibition is given as 100% in assay [1], 61% in assay [2] and 63% in assay [3].
With `O=C(N[C@@H](Cc1ccccc1)[C@H](O)CNCCC(F)(F)F)c1cccc(CCC2CC2)c1`, the Inhibition in assay [1] came to 87%; in assay [2] it was 13%; in assay [3], 0%.
Taken in the same sequence, the figures for `Cc1cc(O)nc(NC(=N)NOCCCc2ccccc2)n1` were 100%, 4% and 0%.
For `COc1cc2c(cc1OC)C(C(=O)c1ccccc1)=NCC2.Cl` the same measures were 85%, 62% and 19%.
As to `CN1CCC(c2c[nH]c3ccc(NC(=O)Nc4ccc(-c5ccncc5)c(Cl)c4Cl)cc23)CC1`, the Inhibition in assay [1] came out at 100%; in assay [2] it was 19%; in assay [3], 27%.
On to `NCc1ccc(-c2ccccc2CNC2CCN(Cc3ccccc3)CC2)cc1.O=C(O)C(F)(F)F`, for which the Inhibition in assay [1] is listed as 94%; in assay [2] it was 3%; in assay [3] it was 20%.
Turning to `c1ccc(CN2CCc3cc4nccc(N5CCNCC5)c4cc32)cc1`, the figures for the Inhibition in assay [1], in assay [2] and in assay [3] were 100%, 99% and 9%, respectively.
Take `OC(CNc1ccnc(Nc2ccccc2)n1)c1ccc(C(F)(F)F)cc1` (configuration not stated): the Inhibition in assay [1] is 100%; in assay [2] it was 39%; in assay [3], 3%.
Taken in the same sequence, the figures for `O=C(N[C@H]1CCN(Cc2ccc(OCCN3CCCC3)c3ccccc23)C1)c1ccc(Cl)c(Cl)c1.O=C(O)C(F)(F)F` were 100%, 51% and 90%.
With `Cn1cc(-c2ccnc3[nH]c(-c4cccc(CNC5CCC(O)CC5)c4)cc23)cn1.O=C(O)C(F)(F)F` (configuration not stated), the Inhibition turned out to be 95% in assay [1], 82% in assay [2] and 48% in assay [3].
For the compound `CCN1CCN(Cc2ccc(-c3ccc(NS(=O)(=O)c4cccc5cccnc45)cc3)cc2)CC1.O=C(O)C(F)(F)F`, the Inhibition was 90% in assay [1], 42% in assay [2] and 29% in assay [3].
Taken in the same sequence, the figures for `Nc1nc(F)nc2nc[nH]c12` were 89%, 25% and 78%.
In the case of `Cc1cccc2nc(-c3cccc(-c4ccc(NC(=O)NC(C)C)cc4)c3)[nH]c12`, the Inhibition in assay [1] is 98%; in assay [2], 44%; in assay [3] it was 30%.
